# Data as given in publication PMC8384837, “Expanding the binding specificity for RNA recognition by a PUF domain”.
# How the values were obtained:
# Assay in all cases: yeast three-hybrid, YBZ-1, SC-Leu-His + 0.5 mM 3-AT, 4 days
# Conditions in all cases: tags: N-Gal4 AD-HA kept; label: inside an RPR1-promoter hybrid RNA with tandem MS2 sites; ssRNA
# PUM1 PUF domain R3-TAQ = PUM1 PUF domain R3-TAQ (Homo sapiens, UniProt Q14671 828-1176, C935T;R936A)
# Outline: (§1)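 The interaction score is the logarithmic change in variant frequency from input to selection. It uses log2, with a pseudocount of 1 for absent variants, and frequencies came from PCR-amplified, Illumina-sequenced repeat regions. The libraries were Pumilio-1 PUF domains randomized at the three base-contacting residues per repeat, co-expressed with matching RNA elements in strain YBZ-1 (LexA–MS2 coat fusion, HIS3 reporter). Plating lasted four days on SC-Leu (input) or SC-Leu-His + 0.5 mM 3-AT (selection).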
# PUM1 PUF domain R3-DYE = PUM1 PUF domain R3-DYE (Homo sapiens, UniProt Q14671 828-1176, C935D;R936Y;Q939E)
# Outline: as §1
# PUM1 PUF domain R5-RAG = PUM1 PUF domain R5-RAG (Homo sapiens, UniProt Q14671 828-1176, C1007R;R1008A;Q1011G)
# Outline: as §1
# PUM1 PUF domain R5-RRK = PUM1 PUF domain R5-RRK (Homo sapiens, UniProt Q14671 828-1176, C1007R;Q1011K)
# Outline: as §1
# PUM1 PUF domain R3-IFG = PUM1 PUF domain R3-IFG (Homo sapiens, UniProt Q14671 828-1176, C935I;R936F;Q939G)
# Outline: as §1
# PUM1 PUF domain R4-MPV = PUM1 PUF domain R4-MPV (Homo sapiens, UniProt Q14671 828-1176, N971M;H972P;Q975V)
# Outline: as §1
# PUM1 PUF domain R3-PFL = PUM1 PUF domain R3-PFL (Homo sapiens, UniProt Q14671 828-1176, C935P;R936F;Q939L)
# Outline: as §1
# PUM1 PUF domain R2-EWE = PUM1 PUF domain R2-EWE (Homo sapiens, UniProt Q14671 828-1176, N899E;Y900W;Q903E)
# Outline: as §1
# PUM1 PUF domain R1-RTW = PUM1 PUF domain R1-RTW (Homo sapiens, UniProt Q14671 828-1176, S863R;R864T;Q867W)
# Outline: as §1
# PUM1 PUF domain R5-KAG = PUM1 PUF domain R5-KAG (Homo sapiens, UniProt Q14671 828-1176, C1007K;R1008A;Q1011G)
# Outline: as §1
sequence,measurement,setting,value
GGCUAGAACUAGUGGAUCCCCCGGCGCCCGGCGGCUCGAGCCCGGGUAAGUGUAAAUAGUCUGCAUGCCGCCGGGCGCCAUGCCUGCAGGUCGACUCUAGAAAACAUG,binding signal,PUM1 PUF domain R3-TAQ,4.25 log2 enrichment (interaction score)
same,binding signal,PUM1 PUF domain R3-DYE,3.76 log2 enrichment (interaction score)
same,binding signal,PUM1 PUF domain R5-RAG,0.1 log2 enrichment (interaction score)
same,binding signal,PUM1 PUF domain R5-RRK,1.82 log2 enrichment (interaction score)
same,binding signal,PUM1 PUF domain R3-IFG,3.21 log2 enrichment (interaction score)
same,binding signal,PUM1 PUF domain R4-MPV,2.14 log2 enrichment (interaction score)
same,binding signal,PUM1 PUF domain R3-PFL,3.64 log2 enrichment (interaction score)
GGCUAGAACUAGUGGAUCCCCCGGCGCCCGGCGGCUCGAGCCCGGGUAAGUGUAAGUAGUCUGCAUGCCGCCGGGCGCCAUGCCUGCAGGUCGACUCUAGAAAACAUG,binding signal,PUM1 PUF domain R3-IFG,5.86 log2 enrichment (interaction score)
GGCUAGAACUAGUGGAUCCCCCGGCGCCCGGCGGCUCGAGCCCGGGUAAGUGUGAAUAGUCUGCAUGCCGCCGGGCGCCAUGCCUGCAGGUCGACUCUAGAAAACAUG,binding signal,PUM1 PUF domain R5-RAG,0.18 log2 enrichment (interaction score)
same,binding signal,PUM1 PUF domain R5-RRK,1.4 log2 enrichment (interaction score)
GGCUAGAACUAGUGGAUCCCCCGGCGCCCGGCGGCUCGAGCCCGGGUAAGUGUUAAUAGUCUGCAUGCCGCCGGGCGCCAUGCCUGCAGGUCGACUCUAGAAAACAUG,binding signal,PUM1 PUF domain R5-RAG,3.37 log2 enrichment (interaction score)
same,binding signal,PUM1 PUF domain R5-RRK,4.7 log2 enrichment (interaction score)
GGCUAGAACUAGUGGAUCCCCCGGCGCCCGGCGGCUCGAGCCCGGGUAAGUGUAAUUAGUCUGCAUGCCGCCGGGCGCCAUGCCUGCAGGUCGACUCUAGAAAACAUG,binding signal,PUM1 PUF domain R3-IFG,3.79 log2 enrichment (interaction score)
same,binding signal,PUM1 PUF domain R3-PFL,4.55 log2 enrichment (interaction score)
GGCUAGAACUAGUGGAUCCCCCGGCGCCCGGCGGCUCGAGCCCGGGUAAGUGUAAAGAGUCUGCAUGCCGCCGGGCGCCAUGCCUGCAGGUCGACUCUAGAAAACAUG,binding signal,PUM1 PUF domain R2-EWE,3.45 log2 enrichment (interaction score)
GGCUAGAACUAGUGGAUCCCCCGGCGCCCGGCGGCUCGAGCCCGGGUAAGUGUAAAUUGUCUGCAUGCCGCCGGGCGCCAUGCCUGCAGGUCGACUCUAGAAAACAUG,binding signal,PUM1 PUF domain R1-RTW,3 log2 enrichment (interaction score)
GGCUAGAACUAGUGGAUCCCCCGGCGCCCGGCGGCUCGAGCCCGGGUAAGUGUAUAUAGUCUGCAUGCCGCCGGGCGCCAUGCCUGCAGGUCGACUCUAGAAAACAUG,binding signal,PUM1 PUF domain R4-MPV,3.02 log2 enrichment (interaction score)
GGCUAGAACUAGUGGAUCCCCCGGCGCCCGGCGGCUCGAGCCCGGGUAAGUGUCAAUAGUCUGCAUGCCGCCGGGCGCCAUGCCUGCAGGUCGACUCUAGAAAACAUG,binding signal,PUM1 PUF domain R5-RAG,3.6 log2 enrichment (interaction score)
same,binding signal,PUM1 PUF domain R5-RRK,4.43 log2 enrichment (interaction score)
same,binding signal,PUM1 PUF domain R5-KAG,2.58 log2 enrichment (interaction score)
